From PubChem BioAssay come the findings set out here.

The source made the active and inactive calls. Unless noted, how the calls were made is not given here.

Assay [1] can be described thus: resazurin metabolic signal in HepG2 cells – cell-based, resazurin fluorescence, 24 h, PK04 Diversity Set, profiling panel (AID 1172). Further: test concentration not given here. The conditions noted are these: HepG2 viability, higher = more signal. On the technique in general: Alamar Blue is a resazurin reagent that responds to reducing activity.
The nature of assay [2]: budding yeast growth changes without added modifier – OD600, strain BY4716, 24 h, basal condition, primary screen (AID 1173). The conditions noted are these: S. cerevisiae BY4716 growth, OD600, 24 h; higher = more signal, called active from +8 up or from −8 down.
Assay [3] in a line: viability profiling in MM1S myeloma cells – cell-based, resazurin fluorescence, basal, 24 h, PK04 Diversity Set, profiling panel (AID 1174). Further: test concentration not given here. The conditions noted are these: higher = more signal, called active from +8 up or from −8 down.
The target in assay [4] is Dihydroorotate dehydrogenase (quinone), mitochondrial (Plasmodium falciparum (isolate 3D7)) (UniProt Q08210). As to the kind of experiment: inhibition of P. falciparum DHODH – biochemical, C-terminal His tag, absorbance 600 nm, primary screen (AID 1175).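 Further: recombinant parasite enzyme with a five histidine tag at its C terminus; test concentration not given here.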 Particulars: PfDHODH enzyme, DCIP absorbance 600 nm; higher = more signal, called active from +8 up or from −8 down.
Dihydroorotate dehydrogenase (quinone), mitochondrial (Plasmodium falciparum (isolate 3D7)), sequence (Q08210 whole entry, looked up): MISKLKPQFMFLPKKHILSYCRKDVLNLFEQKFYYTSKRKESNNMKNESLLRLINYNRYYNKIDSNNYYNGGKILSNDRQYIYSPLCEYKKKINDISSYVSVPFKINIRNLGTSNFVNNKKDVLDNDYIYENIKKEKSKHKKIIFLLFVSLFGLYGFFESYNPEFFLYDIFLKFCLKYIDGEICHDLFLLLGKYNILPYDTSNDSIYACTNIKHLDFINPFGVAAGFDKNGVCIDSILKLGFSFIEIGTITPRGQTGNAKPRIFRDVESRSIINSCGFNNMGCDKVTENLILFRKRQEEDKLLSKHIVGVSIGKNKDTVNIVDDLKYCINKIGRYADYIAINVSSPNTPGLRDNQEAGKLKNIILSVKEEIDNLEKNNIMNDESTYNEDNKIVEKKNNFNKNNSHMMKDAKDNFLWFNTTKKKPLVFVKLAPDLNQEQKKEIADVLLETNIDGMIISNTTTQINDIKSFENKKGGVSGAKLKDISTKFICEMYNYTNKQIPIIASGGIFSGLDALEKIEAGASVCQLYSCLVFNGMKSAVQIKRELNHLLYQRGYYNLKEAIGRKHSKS
Assay [5] is described as follows: inhibition of PAO1 biofilm formation – strain PAO1, LB-PBS medium, absorbance 600 nm, primary screen (AID 1176). Further: test concentration not given here. Particulars: P. aeruginosa PAO1 growth/biofilm, A600, 12 h; higher = more signal.
Assay [6] can be described thus: growth modulation of vineyard yeast isolate – strain RM11-1a, OD600, basal, 24 h, primary screen (AID 1177).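 Further: cultures grown under basal conditions with no added stressor; test concentration not given here.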 The conditions noted are these: S. cerevisiae RM11-1a growth, OD600, 24 h; higher = more signal, called active from +8 up or from −8 down.
The nature of assay [7]: growth of efflux-deficient E. coli DRC39 – strain DRC39, OD650, 24 h, E. coli filamentation inducers, primary screen (AID 1178).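 Further: growth measured as culture turbidity by optical density at 650 nm; test concentration not given here.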 The conditions noted are these: E. coli DRC39 acrAB, higher = more signal, called active from +8 up or from −8 down.
Assay [8] in a line: growth of efflux-deficient E. coli DRC39 – strain DRC39, OD650, 48 h, E. coli filamentation inducers, primary screen (AID 1179).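 Further: screen aims at cell division blockers that make cells filament.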 Particulars: E. coli DRC39 delta-acrAB growth, higher = more signal, called active from +8 up or from −8 down.
Assay [9] can be described thus: viability profiling in RPMI8226 myeloma cells – cell-based, resazurin fluorescence, basal, 24 h, PK04 Diversity Set, profiling panel (AID 1180).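 Further: RPMI8826 multiple myeloma cell line at 5000 cells per well; test concentration not given here.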 The conditions noted are these: higher = more signal.
The target of assay [10] is E3 ubiquitin-protein ligase XIAP (Homo sapiens) (UniProt P98170). Kind of assay: small molecules binding XIAP protein – biophysical, small-molecule microarray, fluorescence 635 nm, primary screen (AID 1181).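 Further: score merges 667 nm emission and signal to noise over triplicate slides.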 Particulars: higher = more signal.
E3 ubiquitin-protein ligase XIAP (Homo sapiens), sequence (P98170 whole entry, looked up): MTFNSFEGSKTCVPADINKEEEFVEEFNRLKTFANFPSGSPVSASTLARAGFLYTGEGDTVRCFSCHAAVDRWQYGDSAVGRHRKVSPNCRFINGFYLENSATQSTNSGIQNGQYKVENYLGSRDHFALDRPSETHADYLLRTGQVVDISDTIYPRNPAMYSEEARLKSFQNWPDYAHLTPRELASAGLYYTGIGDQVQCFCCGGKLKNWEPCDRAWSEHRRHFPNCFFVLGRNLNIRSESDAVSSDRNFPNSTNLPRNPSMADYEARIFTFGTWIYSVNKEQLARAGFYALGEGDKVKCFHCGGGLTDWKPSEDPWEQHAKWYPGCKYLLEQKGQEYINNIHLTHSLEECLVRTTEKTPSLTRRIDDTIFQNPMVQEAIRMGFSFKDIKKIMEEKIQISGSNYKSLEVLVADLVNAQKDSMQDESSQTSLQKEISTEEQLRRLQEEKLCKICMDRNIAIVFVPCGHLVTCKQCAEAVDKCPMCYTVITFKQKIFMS

For the compound `CCOC(=O)C1=CC[C@@H](c2cccc(Cl)c2)N(S(=O)(=O)c2ccc(C)cc2)C1`, the z-score is -0.36 in [1]; 0.255 (inactive) in assay [2]; -0.347 (inactive) in [3]; -0.405 (inactive) in assay [5]; -0.188 (inactive) in assay [6]; 0.242 (inactive) in assay [7]. The results for the z-score in assay [8] and in assay [9] were 1.2 (inactive) and -0.277, respectively. The values for the composite z-score in assay [4] and in [10] were -1.54 (inactive) and -0.149, respectively.
For the compound `CC(C)(C)N1CC=CC23O[C@@H]4C=CCOC(=O)[C@@H]4[C@H]2C(=O)N(CCCCCCO)[C@@H]3C1=O` (stereo not given in full), the z-score in [1] was -0.303; in assay [2] it was -0.093 (inactive); in assay [3] it was 0.448 (inactive); in [5] it was -0.608 (inactive); in assay [6] it was -0.957 (inactive); in [7], 0.226 (inactive). In addition, the z-score in assay [8] was 0.254 (inactive); in [9] it was 0.29. The figures for the composite z-score in [4] and in [10] were -0.817 (inactive) and 0.0385, respectively.
With `CN(C)C(=O)C1N=C(c2ccc(OCCCO)cc2)N(c2ccccc2)O1` (stereo not given), the z-score was 0.244 in assay [1]; -1.29 (inactive) in assay [2]; 0.689 (inactive) in [3]; -0.841 (inactive) in assay [5]; 0.353 (inactive) in assay [6]; 1.16 (inactive) in [7]. The figures for the z-score in assay [8] and in [9] were 1.56 (inactive) and 0.271, respectively. Also, the figures for the composite z-score in assay [4] and in assay [10] were -1.01 (inactive) and -0.181, respectively.
Turning to `COc1cc2c(cc1OC)CN(C(=O)[C@@H]1[C@H]3C(=O)O[C@H](c4ccccc4)[C@H](c4ccccc4)N3[C@H](c3ccc(OCCO)cc3)[C@@]13C(=O)Nc1ccccc13)CC2`, the z-score in assay [1] is -0.44; in assay [2] it was 1.39 (inactive); in assay [3] it was -1.54 (inactive); in assay [5], 3.15 (inactive); in assay [6], 4.05 (inactive); in [7] it was 0.144 (inactive). The z-score was 0.919 (inactive) in assay [8] and -0.0976 in [9]. The composite z-score in assay [4] was -1.09 (inactive); in [10], -0.0763.
For the compound `C=CCN1Cc2ccccc2[C@H]2OC(c3ccc(OCCCO)cc3)=N[C@@]2(CC=C)C1=O`, the z-score in [1] is -0.594; in assay [2], -0.926 (inactive); in assay [3], -1.72 (inactive); in assay [5], 0.507 (inactive); in assay [6], 1.18 (inactive); in assay [7] it was 0.36 (inactive). Moreover, the z-score in assay [8] was 1.09 (inactive); in [9] it was -1.8. Moreover, the composite z-score in assay [4] was -0.116 (inactive); in assay [10], 0.069.
As to `O=C(NCC(F)(F)F)[C@@H]1c2ccccc2C(=O)N(Cc2cc(F)cc(C(F)(F)F)c2)[C@H]1c1ccc(CO)cc1`, the z-score in assay [1] was -0.16; in assay [2], -0.359 (inactive); in assay [3], 0.0875 (inactive); in assay [5] it was 0.221 (inactive); in assay [6], 0.933 (inactive); in assay [7] it was 0.647 (inactive). In addition, the values for the z-score in assay [8] and in [9] were -0.0858 (inactive) and 0.867, respectively. The composite z-score in [4] was 0.94 (inactive); in assay [10], -0.126.
Take `COc1ccc(C(O)C2C=CC3C(=O)N(c4ccccc4)C(=O)C3N2Nc2ccc([N+](=O)[O-])cc2)cc1` (stereo not given): the z-score is -0.724 in assay [1]; 0.402 (inactive) in assay [2]; -0.754 (inactive) in assay [3]; 0.837 (inactive) in assay [5]; 0.613 (inactive) in [6]; -1.2 (inactive) in [7]. Besides, the results for the z-score in [8] and in assay [9] were -0.996 (inactive) and -0.502, respectively. The values for the composite z-score in [4] and in [10] were -0.0727 (inactive) and 0.21, respectively.
Take `COc1ccc(CCN2C(=O)[C@@]3(Cc4ccccc42)c2ccccc2C(=O)N(Cc2ccccc2OC)[C@H]3c2ccc(CO)cc2)cc1`: the z-score was -0.736 in assay [1]; -0.158 (inactive) in [2]; 0.289 (inactive) in [3]; -0.0065 (inactive) in [5]; -1.16 (inactive) in assay [6]; 0.981 (inactive) in assay [7]. The z-score was 0.339 (inactive) in assay [8] and 1.01 in [9]. The composite z-score in [4] was -4.65 (inactive); in assay [10] it was -0.194.
For the compound `C=C(COC)/C(=C/C[C@H](OC(=O)c1ccncc1)c1ccccc1OCCO)c1cnc2ccccc2c1`, the z-score in assay [1] was 2.02; in assay [2] it was -0.865 (inactive); in [3], 0.247 (inactive); in assay [5], -0.104 (inactive); in [6] it was -0.0351 (inactive); in assay [7] it was 0.213 (inactive). Besides, the z-score is -0.121 (inactive) in assay [8] and 0.377 in assay [9]. The values for the composite z-score in assay [4] and in [10] were -3.12 (inactive) and -0.0102, respectively.
With `COc1ccc(NC(=O)O[C@H]2[C@H](OC(=O)Nc3ccccc3)[C@H](OC(=O)Nc3ccccc3)[C@@H](OC)O[C@@H]2CO)cc1`, the z-score in assay [1] is -1.05; in assay [2], 0.593 (inactive); in [3], -1.49 (inactive); in assay [5], 0.509 (inactive); in assay [6], 0.767 (inactive); in [7], 0.124 (inactive). For the same compound, the z-score in [8] was 0.0606 (inactive); in assay [9] it was -0.936. The composite z-score in assay [4] is 1.59 (inactive); in assay [10] it was -0.0599.
